# Measured values taken from patent US20150152398, “Endoribonuclease and Methods of Use Thereof” (The Regents of the University of California, published 2015).
# Target: T1, TtCas6A (TTHA0078, Cas6) (Thermus thermophilus HB8)
# T1 chain: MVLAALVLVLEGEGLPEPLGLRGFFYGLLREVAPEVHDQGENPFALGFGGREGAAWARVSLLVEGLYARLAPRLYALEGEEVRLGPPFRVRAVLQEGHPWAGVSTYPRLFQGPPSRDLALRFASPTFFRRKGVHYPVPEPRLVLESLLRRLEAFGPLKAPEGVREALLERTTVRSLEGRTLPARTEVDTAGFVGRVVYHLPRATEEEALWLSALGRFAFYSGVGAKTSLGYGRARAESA
# Assay: EMSA; Kd in FIG. 24C only
# Settings: chain copies: 2 stated (dimer in solution); hairpin; ssRNA; [17,28]
# Description: FIG. 22 illustrates that TtCas6A and TtCas6B both cleave repeats R1 and R3 and retain their cleaved products. (A) Sequences and predicted secondary structures of T. thermophilus CRISPR repeats. Sites of cleavage are indicated with blue arrows. TtCas6e (TTHB192) cleaves repeat R2, while TtCas6A (TTHA0078) and TtCas6B (TTHB231) both cleave repeats R1 and R3. (B) Cleavage product binding affinities of TtCas6A and TtCas6B enzymes. Maltose binding protein (MBP)-fused TtCas6A or TtCas6B were bound to in 5′-radiolabelled, vitro transcribed R1 and R3 RNAs. Bound and unbound fractions were resolved by electrophoresis on a native polyacrylamide gel and visualized by phosphorimaging. The data for these and all subsequent binding assays were fit with standard binding isotherms (solid line). Error bars on each data point denote standard error of the mean (SEM) from three independent experiments. (C) Experiments to confirm single turnover. RNA cleavage assays were carried out at indicated protein:RNA ratios. RNA cleavage was monitored using denaturing polyacrylamide gel electrophoresis. The data from these and all subsequent endoribonuclease activity assays were fit with single exponential curves to yield first-order rate constants. (Top to bottom: FIG. 22A, SEQ ID NOs: 1, 2, 55).
# To test the importance of the stem sequence for substrate RNA recognition by TtCas6A, a series of EMSAs was performed using R1 repeat-derived RNAs that carried single base pair substitutions (C-G→A-U). All mutant RNAs contained the complete 5′ segment and additional two nucleotides downstream of the cleavage site. Compared to the wild-type RNA, substitution of any of the four C-G base pairs in the stem led to about five-fold decrease in affinity (FIG. 24C). This is consistent with the observation that the lower three C-G base pairs are specifically read out by Arg129. The binding defect observed upon mutation of the closing (uppermost) base pair could be due to loss of stability of the stem-loop structure, which is determined by the closing base-pair (Serra et al, 1993). […]
row,Sequence,binding signal
1,GUUGCAAGGGAUUGAGACCCGUAAGGGUAU,~5 fold lower affinity than wild-type RNA

# Same assay, conditions: chain copies: 2 stated (dimer in solution); hairpin; ssRNA; [18,27]
row,Sequence,binding signal
1,GUUGCAAGGGAUUGAGCACCGUAAGGUGAU,~5 fold lower affinity than wild-type RNA

# Same assay, conditions: chain copies: 2 stated (dimer in solution); hairpin; ssRNA; [19,26]
row,Sequence,binding signal
1,GUUGCAAGGGAUUGAGCCACGUAAGUGGAU,~5 fold lower affinity than wild-type RNA
